Assay outcomes: PubChem BioAssay, several laboratories
SRC2 inh: human SRC2 (NCOA2) inhibition; inhibition, % at 9 µM; 370,000 compounds, 0.17% hits; Q15596; HEK293 GAL4-SRC2 luciferase reporter, luminescence;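 active = inhibition above the mean inhibition of all tested compounds plus 3 SD, set per campaign, cut at about 52% in these data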
NCOA1 inh: human NCOA1 inhibition; Q15788; HEK293 GAL4-SRC1 luciferase reporter, luminescence; inhibition, % at 3.6 µM; 360,000 compounds, 0.12% hits;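 active = inhibition above the campaign mean plus 3 SD, with each screening campaign given its own cutoff, cut at about 60% in these data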
EBV LMP1 NFkB: Epstein-Barr LMP1 NF-kappaB reporter inhibition; LMP1-induced NF-kappaB luciferase reporter cells, luminescence; inhibition, % at 12.5 µM; 350,000 compounds, 0.69% hits; AID 504558; in the data active = inhibition above about 41%; inconclusive = no clear call, values can overlap the other calls
Shn3 inh set2: reduces Shn3 3'UTR luciferase signal in osteoblasts; Clone20 osteoblast Shn3 3'UTR firefly luciferase, 24 h; inhibition, % at 12.5 µM; 360,000 compounds, 0.52% hits;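 active = mean inhibition of at least 75% with every replicate also reaching 75%; inconclusive = mean inhibition at least 75% but some replicate below; inactive = mean inhibition below 75%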
NR5A2 inv ag: suppresses constitutive activity of human LRH-1. 360,000 compounds, 0.13% hits. inhibition, % at 3.6 µM. O00482. HEK293T StAR-luciferase reporter, LRH-1 transfected, 24 h;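 active = inhibition above the mean inhibition of all tested compounds plus 3 SD, cut at about 73% in these data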
SRC3 inh: inhibitors of human steroid receptor coactivator 3 (SRC3); inhibition, % at 3.6 µM; Q9Y6Q9; 360,000 compounds, 0.17% hits; HEK293 GAL4-SRC3 luciferase reporter, luminescence;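 active = inhibition above a per-campaign cutoff, the mean of all compounds plus 3 SD, cut at about 60% in these data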;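 also: higher means less SRC3-driven luciferase light from the GAL4 reporter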
Each line names hits and unclear results; the compound was inactive in the other large screens; ! = not confirmed by another sample. Hits are enriched below; roughly 1.2% of the tested compounds scored in any of these assays.

CC(=O)Nc1ccc(S(=O)(=O)N2CCN(S(=O)(=O)N3CCCCCC3)CC2)cc1	none (no result: Shn3 inh set2)
COc1cc(-c2nnc(SCC(=O)NN=Cc3c[nH]c4ccccc34)n2-c2ccccc2)cc(OC)c1OC	none (no result: NCOA1 inh, EBV LMP1 NFkB, Shn3 inh set2, NR5A2 inv ag, SRC3 inh)
Cn1cnc([N+](=O)[O-])c1S(=O)(=O)Oc1ccccc1	Shn3 inh set2 95
CN(C)P(=O)(Nc1cccc2ccccc12)Nc1cccc2ccccc12	Shn3 inh set2 88
CCOc1ccc(Br)cc1/C(C)=N\NC1=NCCN1	EBV LMP1 NFkB 80
O=C(OCCN1CCN(C2CN(Cc3cn(Cc4ccccc4C(F)(F)F)nn3)S(=O)(=O)C2)CC1)c1cc2ccccc2o1 (stereo unspecified)	none (no result: NCOA1 inh, EBV LMP1 NFkB, Shn3 inh set2, NR5A2 inv ag, SRC3 inh)
Cc1nn(C)c(C(=O)NCc2ccc(Cl)cc2)c1Cl	Shn3 inh set2 86
C=CCn1c(=O)c2ccccc2n2c(SCC(=O)/C(C#N)=C(\C)N)nnc12	Shn3 inh set2 93!
CCOCCCNCC(O)c1ccccc1 (stereo unspecified)	none
O=C1[C@@H]2Cc3c([nH]c4ccccc34)C(c3ccccc3)N2C(=O)CN1C1CC1 (stereo partly specified)	none
O=C(NN=C/C=C/c1ccco1)c1cc(-c2ccc(Cl)cc2)n[nH]1	none (no result: NCOA1 inh, EBV LMP1 NFkB, Shn3 inh set2, NR5A2 inv ag, SRC3 inh)
CC(C)(C)c1ccc(-c2nnc(SCC(=O)Nc3cccc4ccccc34)n2Cc2ccco2)cc1	none (no result: NCOA1 inh, EBV LMP1 NFkB, Shn3 inh set2, NR5A2 inv ag, SRC3 inh)
O=C(Nc1sc2c(c1C(=O)O)CCCC2)c1ccc(F)cc1	none
COc1ccccc1C(=O)NC(=O)CSc1nnc(N)s1	EBV LMP1 NFkB 42
Cc1ccc(C(=O)N/N=C/c2cccc(OC(=O)/C=C/c3ccco3)c2)cn1	none
CC[C@@H](C(=O)[C@@H](C)[C@@H](O)[C@H](C)CCc1ccc(C)c(O)c1C(=O)O)[C@H]1O[C@](CC)([C@H]2CC[C@](O)(CC)[C@H](C)O2)C[C@@H]1C	Shn3 inh set2 92
O=C(Nc1ccc(N2CCCCC2)cc1)c1ccc([N+](=O)[O-])o1	none
COC(=O)[C@]12C[C@H](CC(=O)NCC34CC5CC(CC(C5)C3)C4)C(=O)N(CCC3=CCCCC3)C1=C[C@H](C1CCCC1)O[C@@H]2C	none (no result: NCOA1 inh, EBV LMP1 NFkB, Shn3 inh set2, NR5A2 inv ag, SRC3 inh)
O=C(Nc1ccc(N2CCN(C(=O)c3ccc(Cl)cc3)CC2)cc1)c1ccc([N+](=O)[O-])o1	Shn3 inh set2 98
Cc1cc(/C=c2\sc3nc4ccccc4n3c2=O)c(C)n1-c1ccc(C(=O)O)cc1	none
COc1cccc(N(C(=O)c2snc(C(N)=O)c2N)C(C(=O)NCC2CCCO2)c2cccs2)c1 (stereo unspecified)	none
CN(C)CCNc1ccc(CO)c2sc3ccc(O)cc3c(=O)c12	NCOA1 inh 79, EBV LMP1 NFkB 49
CCOc1ccc(-c2cc(CCCC(=O)Nc3cc(OC)ccc3OC)no2)cc1	SRC2 inh 73
O=C(N[C@@H](Cc1cccnc1)C(=O)N1CCC[C@H]1C(=O)NCCc1ccccc1Cl)c1cccs1	none (no result: NCOA1 inh, EBV LMP1 NFkB, Shn3 inh set2, NR5A2 inv ag, SRC3 inh)
CCCN(CC(=O)Nc1ccccc1C)C(=O)CCl	SRC2 inh 56, EBV LMP1 NFkB 72
O=C(NC1CCCCCCC1)c1cnccn1	none
CCOC(=O)c1cnn(-c2ccccc2)c1NC(=O)CN1CCOCC1	EBV LMP1 NFkB 63
Cc1cc(Sc2ncnc(N)c2[N+](=O)[O-])ncn1	Shn3 inh set2 99 (no result: SRC2 inh)
Cn1cccc1C(=O)Nc1nc(-c2ccccn2)cs1	EBV LMP1 NFkB 42
CC(C)(C)C(=O)N1CCN(c2ccc(NC(=O)c3ccc([N+](=O)[O-])o3)cc2)CC1	Shn3 inh set2 93
COc1cc(C(=O)NC(=S)NNC(=O)c2cnccn2)cc(OC)c1OC	Shn3 inh set2 89
Oc1ccc(/C=N/Nc2nccnc2Cl)c(O)c1	Shn3 inh set2 inconclusive
Nc1ccc(S(=O)(=O)c2ccccc2)nc1	none
Cc1cccnc1Nc1nc(-c2ccccn2)cs1	EBV LMP1 NFkB 51
Cc1ccc(C(=O)NNC(=O)c2ccc(-n3cncn3)c([N+](=O)[O-])c2)cc1	none
COc1ccc(NC(=O)c2nc(S(=O)(=O)Cc3cccc(C)c3)ncc2Cl)c(OC)c1	Shn3 inh set2 97
O=C(O)c1cc2cc(F)ccc2[nH]1	EBV LMP1 NFkB 85
Cc1cc(C)cc(N2C(=O)CC(Sc3nnnn3-c3ccccc3)C2=O)c1 (stereo unspecified)	Shn3 inh set2 88
COC(=O)C12C=C3CC(C)=C3C(=O)N1Cc1[nH]c3ccccc3c1C2 (stereo unspecified)	none (no result: NCOA1 inh, EBV LMP1 NFkB, Shn3 inh set2, NR5A2 inv ag, SRC3 inh)
O=C(NC1CCCCC1)c1csnn1	EBV LMP1 NFkB 89
